Bioassay records: PubChem BioAssay, The Scripps Research Institute Molecular Screening Center
PAFAH1B3 FP inh: blocks human PAF acetylhydrolase 1B catalytic subunit 3. AID 492972. recombinant PAFAH1B3, FP-rhodamine probe, fluorescence polarization. hit rate 0.28% among 340,000. inhibition, % at 3.39 µM. Q15102;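 active means inhibition above the screen-wide average of all tested compounds plus 3 SD, cut at about 25% in these data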;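 further: 0% = enzyme with DMSO only and 100% = wells lacking PAFAH1B3 protein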
LYPLA1 counter: counter-screen for PME1 inhibitors: inhibitors of human LYPLA1; O75608; recombinant LYPLA1, FP-Rh probe fluorescence polarization; inhibition, % at 5.9 µM; hit rate 0.16% among 320,000;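 active means inhibition above the mean of all tested compounds plus 3 SD, set per campaign, cut at about 14% in these data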;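 further: inhibitors block serine hydrolase probe labeling of LYPLA1 so polarization falls; 0% = enzyme with DMSO and 100% = wells lacking LYPLA1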
Target sequence (O75608 whole entry, looked up): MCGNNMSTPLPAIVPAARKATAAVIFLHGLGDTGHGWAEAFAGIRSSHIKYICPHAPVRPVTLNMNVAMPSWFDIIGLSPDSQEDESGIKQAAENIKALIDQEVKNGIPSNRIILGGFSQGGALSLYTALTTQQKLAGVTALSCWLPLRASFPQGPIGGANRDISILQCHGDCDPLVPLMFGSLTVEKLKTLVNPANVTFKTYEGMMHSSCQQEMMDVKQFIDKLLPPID
PAFAH1B2 inh: blocks human PAF acetylhydrolase 1b catalytic subunit 2; hit rate 1.2% among 340,000; inhibition, % at 3.39 µM; recombinant PAFAH1B2, FP-rhodamine activity probe, fluorescence polarization; P68402; AID 492953;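 active means inhibition above the mean of all tested compounds plus 3 SD, cut at about 24% in these data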;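 further: 0% = enzyme with DMSO and 100% = wells lacking PAFAH1B2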
Target sequence (P68402 whole entry, looked up): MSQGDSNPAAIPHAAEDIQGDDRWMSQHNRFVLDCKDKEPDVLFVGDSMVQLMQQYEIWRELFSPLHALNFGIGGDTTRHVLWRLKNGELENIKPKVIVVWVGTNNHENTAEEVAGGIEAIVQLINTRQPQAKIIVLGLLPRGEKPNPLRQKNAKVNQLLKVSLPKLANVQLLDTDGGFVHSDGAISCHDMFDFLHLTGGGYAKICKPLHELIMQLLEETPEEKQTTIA
PAFAH2 FP inh: inhibitors of human PAFAH2 | Q99487 | recombinant PAFAH2, FP-rhodamine activity probe, fluorescence polarization | inhibition, % at 3.39 µM | hit rate 0.99% among 340,000 | AID 492956;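 active means inhibition above the mean over all tested compounds plus 3 SD, cut at about 30% in these data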;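 further: inhibitors block probe labeling of enzyme so polarization drops; 0% = enzyme with DMSO and 100% = wells lacking PAFAH2 protein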
pPAFAH FP inh: pPAFAH (human) enzyme inhibition. Q13093. recombinant pPAFAH, FP-rhodamine probe fluorescence polarization. inhibition, % at 3.39 µM. hit rate 1.5% among 330,000. AID 463082;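 active means inhibition above the mean inhibition across the screen plus 3 SD, cut at about 25% in these data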;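 further: inhibitors block binding of the rhodamine activity-based probe so polarization drops; 0% = enzyme with DMSO and 100% = wells lacking pPAFAH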
LYPLA2 inh: counter-screen for PME1 inhibitors: inhibitors of human LYPLA2; inhibition, % at 5.9 µM; O95372; hit rate 0.38% among 320,000; recombinant LYPLA2, FP-Rh probe fluorescence polarization;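 active means inhibition above the screen-wide mean plus 3 SD, limit set per campaign, cut at about 26% in these data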;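 further: 0% = LYPLA2 with DMSO and 100% = wells lacking LYPLA2 enzyme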
Target sequence (O95372 whole entry, looked up): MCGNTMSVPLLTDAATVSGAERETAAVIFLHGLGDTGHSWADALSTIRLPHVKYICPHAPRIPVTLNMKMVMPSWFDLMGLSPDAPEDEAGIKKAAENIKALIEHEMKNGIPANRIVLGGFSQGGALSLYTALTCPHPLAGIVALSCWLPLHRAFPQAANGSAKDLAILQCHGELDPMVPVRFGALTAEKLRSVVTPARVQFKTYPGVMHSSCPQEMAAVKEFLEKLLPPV
pPAFAH confirm: confirmation of human plasma PAF acetylhydrolase (pPAFAH) inhibitors; shares compounds with pPAFAH FP inh; recombinant pPAFAH, FP-Rh probe fluorescence polarization; inhibition, % at 3.39 µM; hit rate 72% among 2,300; AID 463230;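 active means mean inhibition of the triplicate above the hit cutoff set for the earlier primary screen, cut at about 25% in these data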;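 further: 0% = enzyme with DMSO and 100% = wells lacking pPAFAH enzyme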
The depositor's hits bear a star; nt = not tested or not shown. Only some compounds are listed: those with a hit (about 2.9% of all), similar ones and a draw of the others.

SMILES	PAFAH1B3 FP inh	LYPLA1 counter	PAFAH1B2 inh	PAFAH2 FP inh	pPAFAH FP inh	LYPLA2 inh	pPAFAH confirm
COc1cc(/C=C/C(=O)OCC(=O)Nc2ccc(S(N)(=O)=O)cc2)ccc1O	3.5	0.0	-1.1	-2.5	4.3	2.1	nt
OCCN1CCN(CCCN2c3ccccc3Sc3ccc(C(F)(F)F)cc32)CC1	13.1	0.6	5.8	-3.1	40.4*	-0.8	38.1*
CCCOc1ccc(C(C)=O)cc1CSc1nc(O)cc(=O)[nH]1	3.3	-3.4	2.9	5.7	34.7*	2.1	11.5
O=C1CSC(c2ccccn2)N1c1cccc(Cl)c1 (stereo unspecified)	-1.7	-2.6	-0.8	-8.7	-3.3	3.5	nt
CCOC(=O)C1=C(C)NC(C)=C(C(=O)OCC)C1C(=O)OCC(=O)N1CCC(C)CC1	10.5	2.7	-0.7	1.9	1.5	-6.3	nt
O=[N+]([O-])c1ccc(N/N=C/c2cccc(O)c2O)cc1	31.5*	-11.0	10.6	5.1	59.8*	-7.4	56.5*
CCOc1ncccc1C(=O)OCC(=O)c1cccs1	1.1	1.4	1.7	8.8	7.5	2.3	nt
CSc1ncccc1C(=O)OCC(=O)NC1CCC(C)CC1 (stereo unspecified)	7.5	-0.7	0.9	36.4*	51.9*	-1.1	-0.1
O=c1c(-c2ccc([N+](=O)[O-])cc2)coc2c(O)c(O)ccc12	17.2	-8.6	8.7	23.8	53.6*	2.5	78.2*
CCCS(=O)(=O)c1nc(S(=O)(=O)c2ccc(C)cc2)c(NCc2ccccn2)s1	8.2	0.4	1.4	4.0	-3.0	-4.3	nt
Cc1ccc(-c2cc(C(=O)N3CCN(c4ccccc4O)CC3)c3ccccc3n2)o1	3.4	-4.4	1.3	4.2	65.5*	-5.5	-1.5
Cc1cc(C)cc(N(CC(=O)NC2CCCC2)C(=O)CNC(=O)c2cccs2)c1	2.6	-1.3	2.2	-6.1	-2.1	1.6	nt
Clc1ccc(CNCCCSc2ncccn2)cc1	12.2	-1.5	2.8	8.4	4.0	-2.3	nt
O=C(O)c1ccc(/C=N/Nc2ccc(F)cc2F)cc1	4.9	-1.5	2.3	8.1	5.9	-3.2	nt
Oc1ccc(N=Nc2ccccc2-c2nn[nH]n2)c(O)c1	39.5*	1.2	16.1	40.5*	82.7*	8.8	46.2*
Cc1ccc(N(C)C(=O)N2CCN(S(=O)(=O)c3ccc(C)cc3)CC2)cc1	1.1	1.9	0.8	-0.4	4.2	-4.7	nt
Cc1ccc(NC(=O)c2cc(C)n(-c3cccc(C)c3)c2C)cc1	4.9	-1.7	-0.2	-5.3	71.3*	-10.7	76.7*
CCCCOc1cc(NCc2ccccc2)c2ncn(C(C)C)c2c1	12.4	nt	6.8	11.9	35.5*	nt	39.3*
O=C(COC(=O)c1ccc2ncsc2c1)Nc1cc([N+](=O)[O-])ccc1Cl	-11.4	-5.0	-7.9	7.8	-1.9	-7.4	nt
Cc1cc(-c2ccccc2)n(-c2ccc(C(=O)N3CCN(c4ncccn4)CC3)cc2)n1	7.7	-3.4	-2.3	-3.2	36.0*	2.9	22.3
CCCCNC(=S)N/N=C/c1cccc(OCC)c1O	7.6	1.1	12.9	15.5	2.6	2.7	nt
OCC(O)/C=N/Nc1nc(Nc2ccccc2)nc(Nc2ccccc2)n1 (stereo unspecified)	-0.5	-6.6	-4.0	1.1	38.6*	-7.0	20.0
CN(CC(=O)Nc1ccc(C(N)=O)cc1)CC(=O)Nc1ccccc1Br	7.4	-1.8	-1.6	-8.0	58.8*	-5.3	3.6
Cc1cccc(CSC2=NN3CCCC(=O)N=C3S2)c1	3.7	-3.1	0.2	0.2	5.1	7.0	nt
CC1=C/C(=C\c2ccc(Br)o2)C(=O)O1	-2.2	-1.1	-4.8	4.2	3.1	2.8	nt
SMILES	PAFAH1B3 FP inh	LYPLA1 counter	PAFAH1B2 inh	PAFAH2 FP inh	pPAFAH FP inh	LYPLA2 inh	pPAFAH confirm
Cc1ccc(S(=O)(=O)/N=C2\C=C(Nc3ccc(O)cc3)C(=O)c3ccccc32)cc1	60.9*	nt	26.9*	35.1*	38.3*	nt	33.4*
CCCC(NC(=O)COc1cc2c(c3oc(=O)cc(C)c13)CCC(C)(C)O2)C(=O)O (stereo unspecified)	-3.5	0.1	8.9	12.5	7.0	-3.4	nt
CCN1CCN(c2cc(SC(C)C)nc(-c3ccc(OC)cc3)n2)CC1	3.0	nt	0.0	1.2	nt	nt	nt
COc1ccccc1Oc1nc2ccccn2c(=O)c1/C=C(\C#N)C(=O)Nc1c(C)n(C)n(-c2ccccc2)c1=O	13.4	2.6	7.1	-1.4	-2.3	4.9	nt
Cc1cc(C(=O)CCl)c(C)n1CCc1ccccc1	nt	-0.5	nt	nt	53.5*	-3.8	3.9
Cc1oc2c(c1C(=O)NCc1cccnc1)C(=O)c1ccccc1C2=O	nt	-1.1	nt	nt	1.0	3.3	nt
O=C(c1ccco1)N1CCN(c2ncnc3c2nnn3Cc2ccccc2Cl)CC1	11.5	8.4	-10.2	4.4	4.6	17.1	nt
O=C1COc2ccc(C(=O)NCc3ccco3)cc2N1	0.9	-1.0	-2.0	-1.1	-0.4	-5.7	nt
C=CCn1c(COc2cccc(C)c2)nnc1SC(C)C(=O)NC1CC1 (stereo unspecified)	-5.7	2.0	-1.8	4.9	0.3	-1.2	nt
CCOc1ccc(OCCC(=O)OCC(=O)Nc2ccc(N3CCOCC3)cc2)cc1	11.4	2.5	-6.9	-14.6	35.4*	11.2	23.2
CCC(=O)N1CCc2cc(S(=O)(=O)NC(Cc3ccccc3)C(=O)NC3CCCCC3)ccc21 (stereo unspecified)	0.3	nt	1.8	-5.0	nt	nt	nt
CCn1c(NC(=O)c2cccc(Cn3cc(Cl)cn3)c2)nc2ccccc21	3.6	-4.0	3.3	0.4	65.0*	0.8	64.5*
COc1cccc(/C=N/Nc2ccc([N+](=O)[O-])cn2)c1O	-2.7	-2.7	1.8	5.2	47.6*	-0.5	12.1
O=C1CC(=C2c3ccccc3-c3ccccc32)C(=O)N1CCCCN1CCN(c2ccccc2)CC1	-4.2	-5.8	-1.1	4.1	41.1*	2.8	19.3
O=C(O)c1ccccc1NS(=O)(=O)c1ccc(NN=Cc2cccc(Cl)c2)c([N+](=O)[O-])c1	12.3	nt	15.0	21.8	66.1*	nt	77.3*
COc1cccc2nc3cc(C)c(C)cc3nc12	25.0	0.2	23.1	24.6	41.8*	-1.6	12.6
